# According to PubChem BioAssay (NCATS):
# Values without a mark were called inactive. Inconclusive results are not listed. Entries that show only a call come without a potency. Activity calls are given as the source filed them. Calls come from the whole dose curve; as a rule, active = well fitted curve in the direction sought with a large enough effect; inconclusive = small, poorly fitted or top-dose-only effect, or another doubt; inactive = no such curve, though single readings can be large; an effect the other way counts as inactive or inconclusive.
# Experiments:
# [1] = molecular target: Glutathione peroxidase 1 (Homo sapiens) (UniProt P07203); test: Primary qHTS Assay for Inhibitors of Recombinant Selenoprotein Glutathione Peroxidase 1 (GPX1) (AID 1845191); note: nearly all actives have a fitted effect of over 65% in size
# In short: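 GR-coupled assay: compounds preincubated 30 min at room temperature with GPX1, then reaction started with CHP; final 10 nM GPX1, 1 mM GSH, 0.5 mM CHP, 0.5 mM NADPH, 100 nM GR, 0.01% BSA, pH 7.5 Tris buffer. NADPH fluorescence (340/450 nm) read at 0 and 15 min.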
# [2] = molecular target: Phospholipid hydroperoxide glutathione peroxidase GPX4 (Homo sapiens) (UniProt P36969); test: Primary qHTS Assay for Inhibitors of Recombinant Selenoprotein Glutathione Peroxidase 4 (GPX4) (AID 1845192); note: nearly all actives have a fitted effect of over 65% in size; for activity change, negative = inhibition: series mostly up to about 50 µM
# In short: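 GR-coupled assay: recombinant GPX4 preincubated 30 min with compound at room temperature; final 200 nM GPX4, 1 mM GSH, 0.5 mM cumene hydroperoxide, 0.5 mM NADPH, 100 nM GR, 0.01% BSA, pH 7.5 Tris. NADPH fluorescence (340/450 nm) read at 0 and 15 min.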
# [3] = molecular target: Luciferin 4-monooxygenase (Photinus pyralis) (UniProt P08659); test: Primary firefly luciferase (FLuc) qHTS assay for identification of artifact compounds. (AID 1845220); note: nearly all actives have a fitted effect of over 60% in size; for activity change, negative = inhibition: series mostly up to about 54 µM
# In short: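 D-luciferin and ATP (10 uM each, final) in Tris acetate buffer pH 7.6 were incubated with compounds for 15 min at room temperature. The reaction was started with 10 nM Photinus pyralis luciferase and luminescence read after 5 min. Percent inhibition was fitted to a 4-parameter Hill equation.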
# [4] = Primary fluorescence-based thiol-reactive (MSTI) qHTS assay for identification of artifact compounds. (AID 1845221); note: nearly all actives have a fitted effect of over 65% in size; note: potency is the fitted concentration of half-maximal effect;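 for activity change, negative = thiol reactive: series mostly up to about 54 µM; thiol-reactive compounds lower the probe fluorescence signal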
# In short: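 Reactivity toward the thiol probe MSTI (4 uM) is scored by fluorescence at Ex/Em 525/598 nm after 1 h at room temperature. Acetyl-MSTI and MSTI define the activity scale.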
# [5] = system: Nanoluciferase (engineered Oplophorus gracilirostris luciferase); test: Primary Nanoluciferase (NLuc) qHTS assay for identification of artifact compounds. (AID 1845222); note: series mostly up to about 54 µM
# In short: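 Diluted conditioned medium from NLuc-expressing S16 cells treated with compounds for 15 min at room temperature, then Nano-Glo substrate added; luminescence read after 5 min. Percent inhibition versus no-enzyme and DMSO controls fitted to 4-parameter Hill equation.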
# Chain of Glutathione peroxidase 1 (Homo sapiens) (P07203 whole entry, looked up): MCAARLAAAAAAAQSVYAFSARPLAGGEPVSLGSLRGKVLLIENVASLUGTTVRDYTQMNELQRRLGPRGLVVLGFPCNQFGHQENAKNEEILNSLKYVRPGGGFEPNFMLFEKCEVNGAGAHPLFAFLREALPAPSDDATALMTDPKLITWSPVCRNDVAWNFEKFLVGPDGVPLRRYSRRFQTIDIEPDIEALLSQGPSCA
# Chain of Phospholipid hydroperoxide glutathione peroxidase GPX4 (Homo sapiens) (P36969 whole entry, looked up): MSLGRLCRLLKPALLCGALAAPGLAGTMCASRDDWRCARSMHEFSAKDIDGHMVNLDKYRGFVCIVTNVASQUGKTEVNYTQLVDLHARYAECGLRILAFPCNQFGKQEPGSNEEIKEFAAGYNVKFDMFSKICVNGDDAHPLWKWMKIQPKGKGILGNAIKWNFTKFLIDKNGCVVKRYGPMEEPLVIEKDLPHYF
compound,measurement,setting,value
CC1(C)CC[C@]23CO[C@@]4(CCC5[C@@]6(C)CC[C@H](O[C@@H]7OC[C@H](O[C@@H]8O[C@H](CO)[C@@H](O)[C@H](O)[C@H]8O[C@@H]8OC[C@@H](O)[C@H](O)[C@H]8O)[C@H](O)[C@H]7O[C@@H]7O[C@H](CO)[C@@H](O)[C@H](O)[C@H]7O)[C@@](C)(CO)C6CC[C@@]5(C)[C@]4(C)C[C@H]2O)[C@@H]3C1 (stereo not given in full),Potency,[1],inactive
same,Potency,[2],inactive
same,outcome,[3],inactive [at 11.6 µM]
same,"activity change, negative = thiol reactive",[4],317% [at 11.5 µM]
same,"activity, negative = inhibition",[5],3.72% [at 11.6 µM]
CC(=O)OC(C)(C)/C=C/C(=O)C(C)(O)C1C(O)CC2(C)C3CC=C(C(C)(C)C(=O)O)C(CC(=O)O)C3(C)C(=O)CC12C (stereo not given),Potency,[1],inactive
same,Potency,[2],inactive
same,Potency,[3],inactive
same,Potency,[4],inactive
same,Potency,[5],inactive
C/C=C/C1=CC2=C(CO1)C(=O)C(C)(OC(=O)c1c(C)cc(O)cc1OC)C(O)C2 (stereo not given),Potency,[1],inactive
same,Potency,[2],inactive
same,Potency,[3],inactive
same,Potency,[4],inactive
same,Potency,[5],inactive
COc1cccc(CN(C(=O)CC(C)(C)C)[C@H]2C[C@H](C(=O)N3CCNCC3)N(Cc3ccc4c(c3)OCO4)C2)c1,Potency,[1],inactive
same,Potency,[2],inactive
same,Potency,[3],inactive
same,Potency,[4],inactive
same,Potency,[5],inactive
CCCc1cc(C)[nH]c(=O)c1CNC(=O)c1cc(-c2ccnc(N3CCN(C)CC3)c2)cc2c1cnn2C(C)C,Potency,[1],inactive
same,Potency,[2],inactive
same,Potency,[3],inactive
same,Potency,[4],inactive
same,Potency,[5],inactive
COc1cc(C(N)=O)nc(-c2ccccn2)c1O,Potency,[1],inactive
same,Potency,[2],inactive
same,Potency,[3],inactive
same,Potency,[4],23.8 µM (active)
same,Potency,[5],inactive
COc1cc2c(cc1NS(=O)(=O)c1ccc(Br)cc1C)n(C)c(=O)n2C,Potency,[1],inactive
same,Potency,[2],inactive
same,Potency,[3],inactive
same,Potency,[4],inactive
same,Potency,[5],inactive
CNC(C)C(=O)NC(C(=O)N1CCCC1C(=O)Nc1snnc1-c1ccccc1)C1CCCCC1 (stereo not given),Potency,[1],inactive
same,Potency,[2],inactive
same,Potency,[3],inactive
same,Potency,[4],inactive
same,Potency,[5],inactive
Cc1cc2c(c(=O)o1)C=C1CC[C@H]([C@H](C)Cn3cnc(=N)c4[nH]cnc43)C[C@@H]1O2,Potency,[1],inactive
same,Potency,[2],inactive
same,Potency,[3],inactive
same,Potency,[4],inactive
same,Potency,[5],inactive
Cn1ccc(NC(=O)c2cc(Oc3ccc(C(=O)N4CCC4)c(F)c3)c3c(c2)OC(C)(C)C3)n1,Potency,[1],inactive
same,Potency,[2],inactive
same,Potency,[3],inactive
same,Potency,[4],inactive
same,Potency,[5],inactive
COc1ccc2nccc(C(=O)CC[C@@H]3CCN(CC#Cc4cc(F)cc(F)c4F)C[C@@H]3C(=O)O)c2c1,Potency,[1],inactive
same,Potency,[2],inactive
same,Potency,[3],inactive
same,Potency,[4],inactive
same,Potency,[5],inactive
O=C(c1ccc(OC(F)F)c(C#Cc2ccccn2)c1)N1Cc2cccnc2C1,Potency,[1],inactive
same,Potency,[2],inactive
same,Potency,[3],inactive
same,Potency,[4],inactive
same,Potency,[5],inactive
C[C@@H]1O[C@@H](O[C@H]2[C@H](O[C@H]3CC[C@@]4(C)C(CC[C@]5(C)C4C=C[C@]46OC[C@@]7(CCC(C)(C)C[C@H]74)[C@@H](O[C@@H]4O[C@@H](C)[C@H](O)[C@@H](O)[C@H]4O)C[C@]65C)[C@]3(C)CO)O[C@H](CO)[C@@H](O)[C@@H]2O[C@@H]2O[C@H](CO)[C@@H](O)[C@H](O)[C@H]2O)[C@H](O)[C@H](O)[C@H]1O (stereo not given in full),Potency,[1],inactive
same,Potency,[2],inactive
same,outcome,[3],inactive [at 11.6 µM]
same,"activity change, negative = thiol reactive",[4],75.2% [at 11.5 µM]
same,"activity, negative = inhibition",[5],3.17% [at 11.6 µM]
CC1OC2OC(=O)C3(C)CC4C5(CO5)C5=CC(=O)OC(C)(C)C5=CC(=O)C4(C)C(C1=O)C23 (stereo not given),Potency,[1],inactive
same,Potency,[2],inactive
same,Potency,[3],inactive
same,Potency,[4],1.03 µM (active)
same,Potency,[5],inactive
C=C1/C(=C/C=C2\CCC[C@]3(C)[C@@H]([C@H](C)CC[C@@H](O)C(C)(C)O)CC[C@@H]23)C[C@@H](O)C[C@@H]1O,Potency,[1],inactive
same,Potency,[2],inactive
same,Potency,[3],inactive
same,Potency,[4],inactive
same,Potency,[5],inactive
COc1cc(N2CCC(O)CC2)ccc1Nc1nc(Nc2ccccc2S(=O)(=O)C(C)C)c2[nH]cnc2n1,Potency,[1],inactive
same,Potency,[2],inactive
same,Potency,[3],inactive
same,Potency,[4],1.68 µM (active)
same,Potency,[5],inactive
CC1(C)CC[C@]2(C(=O)O)CC[C@]3(C)C(=CCC4[C@@]5(C)C[C@@H](O)[C@H](O)[C@@](C)(CO)C5CC[C@]43C)[C@@H]2[C@@H]1O (stereo not given in full),Potency,[1],inactive
same,Potency,[2],inactive
same,Potency,[3],inactive
same,Potency,[4],10.3 µM (active)
same,Potency,[5],inactive
CCCOc1ccc(S(=O)(=O)N2CCN(CCO)CC2)cc1-c1nc2c(CCC)cn(CC)c2c(=O)[nH]1,Potency,[1],inactive
same,Potency,[2],inactive
same,Potency,[3],inactive
same,Potency,[4],inactive
same,Potency,[5],inactive
C=C1CCCC2(C)CCC(C(C)(C)OC3OC(C)C(O)C(O)C3OC(=O)/C(C)=C\C)CC12 (stereo not given),Potency,[1],inactive
same,Potency,[2],inactive
same,Potency,[3],inactive
same,Potency,[4],inactive
same,Potency,[5],inactive
CCC/C=C/C(=O)O[C@H]1CC(C)(C)CC2[C@@]13[C@H](O)C[C@]1(C)[C@@]2(CCC2[C@@]4(C)CC[C@H](O[C@@H]5O[C@H](C(=O)O)[C@@H](O)[C@H](O[C@@H]6O[C@H](CO)[C@H](O)[C@H](O)[C@H]6O[C@@H]6O[C@@H](C)[C@H](O)[C@@H](O)[C@H]6O[C@@H]6OC[C@](O)(CO)[C@H]6O)[C@H]5O[C@@H]5O[C@H](CO)[C@H](O)[C@H](O)[C@H]5O)C(C)(C)C4CC[C@]21C)O[C@H]3O (stereo not given in full),outcome,[1],inactive [at 9.52 µM]
same,"activity change, negative = inhibition",[2],-7.28% [at 9.73 µM]
same,"activity change, negative = inhibition",[3],0.937% [at 11.6 µM]
same,"activity change, negative = thiol reactive",[4],163% [at 11.5 µM]
same,"activity, negative = inhibition",[5],2.33% [at 11.6 µM]
CCN(Cc1ccccc1)C(=O)Cn1c(=O)n(C)c2cnc(-c3ccccc3)nc21,Potency,[1],inactive
same,Potency,[2],inactive
same,Potency,[3],inactive
same,Potency,[4],inactive
same,Potency,[5],inactive
O=C(N[C@H](Cc1cscn1)C(=O)N[C@@H](CC1CCCCC1)[C@@H](O)[C@@H](O)C1CC1)c1nc2ccccc2[nH]1,Potency,[1],inactive
same,Potency,[2],inactive
same,Potency,[3],inactive
same,Potency,[4],inactive
same,Potency,[5],inactive
CC(=O)N[C@H]1[C@H](O[C@H]2CC[C@@]3(C)C(CC[C@]4(C)C3CC=C3C5CC(C)(C)CC[C@]5(C(=O)O)C(O)C[C@]34C)C2(C)C)O[C@H](CO[C@@H]2O[C@H](C)[C@H](O)[C@H](O)[C@H]2O[C@@H]2OC[C@@H](O)[C@H](O)[C@H]2O)[C@@H](O)[C@@H]1O (stereo not given in full),Potency,[1],inactive
same,Potency,[2],inactive
same,"activity change, negative = inhibition",[3],-2.09% [at 11.6 µM]
same,"activity change, negative = thiol reactive",[4],111% [at 11.5 µM]
same,"activity, negative = inhibition",[5],3.71% [at 11.6 µM]
